14 compounds from PubChem BioAssay (NCI) can be followed below.

About 83,000 compounds went through this panel and 20% of them were active in at least one assay; those are over-represented in the sample as a whole.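 Cell lines were cultured in 96-well plates, exposed to a single compound concentration, and assessed for percent growth 48 hours later.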 Unmarked numbers belong to inactive results. Activity calls are given as the source filed them. Rule for the calls: active = growth percent below 10; inactive = the rest.

The subject of this assay is HCT-116 colon. Nature of the assay: NCI-60 one-dose screen, 48 h (100 = growth as untreated, 0 = no growth, -100 = all killed). Particulars: 10 µM unless noted.
With `O=C(Nc1ccc(-n2cc(-c3ccncc3)c(-c3ccc(Cl)c(O)c3)n2)cc1)c1cc(C(F)(F)F)cc(C(F)(F)F)c1`, the growth was 33.6%. Turning to `COc1ccc(C2CC(=O)c3c(O)cc(OC4OC(COC5OC(C)C(O)C(O)C5O)C(O)C(O)C4O)cc3O2)cc1O` (centres undefined), the growth was 43.6%. In the case of `O=C(NCCNCCO)c1cc([N+](=O)[O-])cc([N+](=O)[O-])c1O` it was 103%. As to `O=Nc1ccc(O)c2ccccc12`, the growth was 0.195% (active). Consider `CC(=O)N1CCN(CCNC(=O)n2cc(-c3ccncc3)c(-c3ccc(O)c(Cl)c3)n2)CC1`, for which the growth is 111%. Turning to `NC(=O)c1c(Nc2ccccc2)nn2cc(-c3nc4ccccc4s3)c(N)nc12`, the growth was 99.1%. For `CC(O)CN(CCO)CCN(CCO)CC(C)O` (centres undefined) the value was 104%; for `COC(=O)c1ccc2[nH]c(O)c(C(=Nc3ccc(N(C)C(=O)CN4CCN(C)CC4)cc3)c3ccc(OC)cc3)c2c1`, 3.03% (active); for `c1ccc(C(=NNc2nc3ccccc3o2)c2ccccn2)nc1`, 4.99% (active).

`COC(=O)C(Cc1cnc[nH]1)N1CC(=O)N2[C@@H](c3ccccc3)SC[C@H]2C1=O` (some centres undefined): the growth is 103%.

For the compound `COC(=O)c1ccc2[nH]c(O)c(C(=Nc3ccc(N(C)C(=O)CN4CCN(C)CC4)cc3)c3ccc4c(c3)OCO4)c2c1`, the growth is 0.577% (active). For `Cc1ccc(NCc2cn(-c3ccc(C(=O)O)cc3)nc2-c2ccc(C(=O)O)cc2)cc1` the value was 100%. In the case of `O=C(c1ccccc1)c1ccccc1-c1ccccc1` it was 14%. In the case of `CCCCCCC(C(=O)OCC)(C(=O)OCC)C1CCCCCC1` it was 99%.
